Results on 3 compounds are retold here after PubChem BioAssay (EPA / NIEHS).

Read-out in experiment [1]: Interleukin-1 alpha (IL1a), IL1A (gene 3552)
Briefly: BSK_KF3CT_IL1a: BioMAP Diversity Plus: KF3CT Assay for Interleukin-1 alpha (IL1a) Biomarker Activity (AID 2283070). Particulars: primary human keratinocytes with fibroblasts; actives raise or lower the signal. An outline of the steps:
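Human keratinocyte plus foreskin fibroblast primary co-culture, sampled 24 h after chemical dosing. IL-1a measured by ELISA; responses fitted bidirectionally against DMSO baseline (negative control), so gain or loss of signal both count.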

Read-out in experiment [2]: TIMP metallopeptidase inhibitor 2 (TIMP2), TIMP2 (gene 7077)
Briefly: BSK_KF3CT_TIMP2: BioMAP Diversity Plus: KF3CT Assay for TIMP metallopeptidase inhibitor 2 (TIMP2) Biomarker Activity (AID 2283071). The note with it: primary human keratinocytes with fibroblasts; actives raise or lower the signal. Put shortly:
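Human primary keratinocyte/foreskin fibroblast co-culture dosed with chemical and sampled at 24 h. TIMP-2 levels quantified by ELISA; bidirectional fitting against DMSO negative control as baseline.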

Read-out in experiment [3]: C-C motif chemokine 2 (Homo sapiens) (UniProt P13500)
The experiment in a line: BSK_KF3CT_MCP1: BioMAP Diversity Plus: KF3CT Assay for Monocyte Chemoattractant Protein 1 (MCP1/CCL2) Biomarker Activity (AID 2283073). The note with it: primary human keratinocytes with fibroblasts; actives raise or lower the signal. Put shortly: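 Human keratinocyte plus foreskin fibroblast primary co-culture exposed to chemical for 24 h. MCP-1 levels measured by ELISA. Bidirectional curve fitting relative to DMSO negative control as baseline.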

Read-out in experiment [4]: Matrix Metallopeptidase 9 (MMP9), MMP9 (gene 4318)
Briefly: BSK_KF3CT_MMP9: BioMAP Diversity Plus: KF3CT Assay for Matrix Metallopeptidase 9 (MMP9) Biomarker Activity (AID 2283074).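 As to AC50: MMP9 protein level quantified by ELISA in the co-culture.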 Particulars: primary human keratinocytes with fibroblasts; actives raise or lower the signal. Put shortly:
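Keratinocyte plus foreskin fibroblast human primary skin co-culture was dosed with chemical and MMP-9 was quantified by ELISA 24 h later. Bidirectional curve fitting used DMSO as negative control and activity baseline.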

Read-out in experiment [5]: urokinase plasminogen activator (uPA), PLAU (gene 5328)
Briefly: BSK_KF3CT_uPA: BioMAP Diversity Plus: KF3CT Assay for urokinase plasminogen activator (uPA) Biomarker Activity (AID 2283075). The note with it: primary human keratinocytes with fibroblasts; actives raise or lower the signal. Put shortly: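 Human keratinocyte plus foreskin fibroblast primary co-culture exposed to chemical for 24 h. uPA levels were quantified by ELISA, and activity was fitted bidirectionally against a DMSO negative-control baseline.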

Read-out in experiment [6]: CD40, CD40 (gene 958)
The experiment in a line: BSK_LPS_CD40: BioMAP Diversity Plus: LPS Assay for CD40 Biomarker Activity (AID 2283076). The note with it: primary human HUVEC with PBMC; actives raise or lower the signal. An outline of the steps: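 Primary human umbilical vein endothelial cells co-cultured with peripheral blood mononuclear cells, LPS-stimulated, were dosed with chemical and read 24 h later. CD40 levels were measured by ELISA and fitted bidirectionally against DMSO as negative control and baseline.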

Read-out in experiment [7]: E-selectin (Homo sapiens) (UniProt P16581)
Briefly: BSK_LPS_Eselectin: BioMAP Diversity Plus: LPS Assay for Eselectin Biomarker Activity (AID 2283077). The note with it: primary human HUVEC with PBMC; actives raise or lower the signal. An outline of the steps:
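Human umbilical vein endothelial cells co-cultured with peripheral blood mononuclear cells under LPS stimulation; E-selectin measured by ELISA 24 h after chemical dosing. Activity fitted bidirectionally against DMSO as negative control and baseline.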

Read-out in experiment [8]: Interleukin-8 (IL8), CXCL8 (gene 3576)
The experiment in a line: BSK_LPS_IL8: BioMAP Diversity Plus: LPS Assay for Interleukin-8 (IL8) Biomarker Activity (AID 2283078). Particulars: primary human HUVEC with PBMC; actives raise or lower the signal. Put shortly: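 Human umbilical vein endothelial cells co-cultured with PBMC were stimulated with LPS; IL-8 levels were measured by ELISA 24 h after chemical dosing. Activity was fitted bidirectionally against DMSO as negative control and baseline.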

Experiment [9] can be described thus: BSK_LPS_SRB: Viability Assessment in the BioMAP Diversity Plus: LPS Assay (AID 2283079).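 Also: total protein by sulforhodamine B absorbance as a cytotoxicity measure; measured one day after compound addition.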 Particulars: primary human HUVEC with PBMC. Put shortly:
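Human umbilical vein endothelial cells co-cultured with PBMC (LPS system) were dosed for 24 h. Total protein was stained with 0.1% sulforhodamine B after 10% TCA fixation, read at 560 nm, and fitted bidirectionally against DMSO baseline.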

Read-out in experiment [10]: Interleukin-1 alpha (IL1a), IL1A (gene 3552)
The experiment in a line: BSK_LPS_IL1a: BioMAP Diversity Plus: LPS Assay for Interleukin-1 alpha (IL1a) Biomarker Activity (AID 2283080). The note with it: primary human HUVEC with PBMC; actives raise or lower the signal. Put shortly: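 Human umbilical vein endothelial cells co-cultured with peripheral blood mononuclear cells were LPS-stimulated and exposed to test chemicals for 24 h. IL-1 alpha was quantified by ELISA, with bidirectional curve fitting against DMSO as the negative control and baseline.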

Read-out in experiment [11]: Monocyte Chemoattractant Protein-1 (MCP1), CCL2 (gene 6347)
Briefly: BSK_LPS_MCP1: BioMAP Diversity Plus: LPS Assay for Monocyte Chemoattractant Protein-1 (MCP1) Biomarker Activity (AID 2283081).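 As to AC50: secreted MCP-1 protein quantified by ELISA in culture supernatant.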 The note with it: primary human HUVEC with PBMC; actives raise or lower the signal. An outline of the steps:
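HUVEC plus PBMC co-culture (human primary cells, LPS system) exposed to test chemical for 24 h; MCP-1 measured by ELISA. Bidirectional curve fitting against DMSO baseline; parallel SRB total-protein staining flags overt cytotoxicity.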

Experiment [12] in a line: BSK_LPS_PGE2: BioMAP Diversity Plus: LPS Assay for Prostaglandin E2 (PGE2) Biomarker Activity (AID 2283082).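 As to AC50: secreted prostaglandin E2 measured by ELISA in LPS-stimulated co-culture.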 The note with it: primary human HUVEC with PBMC; actives raise or lower the signal. Put shortly:
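HUVEC plus PBMC co-culture stimulated with LPS; secreted PGE2 quantified by ELISA 24 h after chemical dosing. Activity fitted bidirectionally against DMSO as negative control and baseline; parallel SRB total-protein staining served as cytotoxicity check.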

Read-out in experiment [13]: Macrophage colony-stimulating factor (MCSF), CSF1 (gene 1435)
Briefly: BSK_LPS_MCSF: BioMAP Diversity Plus: LPS Assay for Macrophage colony-stimulating factor (MCSF) Biomarker Activity (AID 2283083). Particulars: primary human HUVEC with PBMC; actives raise or lower the signal. An outline of the steps:
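Human umbilical vein endothelial cells co-cultured with peripheral blood mononuclear cells were exposed to compound for 24 h. M-CSF levels were measured by ELISA, and bidirectional curve fitting used DMSO as the negative control and baseline.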

Read-out in experiment [14]: Tissue Factor, F3 (gene 2152)
The experiment in a line: BSK_LPS_TissueFactor: BioMAP Diversity Plus: LPS Assay for Tissue Factor Biomarker Activity (AID 2283084). Particulars: primary human HUVEC with PBMC; actives raise or lower the signal. An outline of the steps:
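Human umbilical vein endothelial cells co-cultured with peripheral blood mononuclear cells were dosed and stimulated with LPS. Cell-surface CD142 was quantified by ELISA at 24 h. Activity was fitted bidirectionally against DMSO baseline.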

Read-out in experiment [15]: Tumor necrosis factor (Homo sapiens) (UniProt P01375)
The experiment in a line: BSK_LPS_TNFa: BioMAP Diversity Plus: LPS Assay for Tumour Necrosis Factor alpha (TNFa) Biomarker Activity (AID 2283085).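 As to AC50: TNFa protein level quantified by ELISA in the co-culture.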 Particulars: primary human HUVEC with PBMC; actives raise or lower the signal. Put shortly:
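Human umbilical vein endothelial cells co-cultured with PBMC were exposed to test chemical and TNFa measured by ELISA 24 h after dosing. Bidirectional curve fitting was done relative to DMSO as negative control and baseline.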

Read-out in experiment [16]: Vascular cell adhesion molecule 1 (VCAM1), VCAM1 (gene 7412)
The experiment in a line: BSK_LPS_VCAM1: BioMAP Diversity Plus: LPS Assay for Vascular cell adhesion molecule 1 (VCAM1) Biomarker Activity (AID 2283086). The note with it: primary human HUVEC with PBMC; actives raise or lower the signal. An outline of the steps: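 Human umbilical vein endothelial cells co-cultured with peripheral blood mononuclear cells under LPS stimulation were exposed to test chemical for 24 h. VCAM-1 levels were then measured by ELISA, with bidirectional curve fitting relative to DMSO as negative control and baseline.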

Read-out in a further experiment: CD38, CD38 (gene 952)
Briefly: BSK_SAg_CD38: BioMAP Diversity Plus: SAg Assay for CD38 Biomarker Activity (AID 2283087). The note with it: primary human HUVEC with PBMC; actives raise or lower the signal. Put shortly:
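Fluorescence ELISA of cell-surface CD38 served as the read-out, with either increase or decrease fitted against DMSO controls. Cells were a human umbilical vein endothelium plus PBMC co-culture under SEB/TSST-1 stimulation, measured 24 h after dosing.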

Read-out in experiment [17]: CD40, CD40 (gene 958)
Briefly: BSK_SAg_CD40: BioMAP Diversity Plus: SAg Assay for CD40 Biomarker Activity (AID 2283088). The note with it: primary human HUVEC with PBMC; actives raise or lower the signal. An outline of the steps: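 Human umbilical vein endothelial cells co-cultured with PBMC; CD40 levels measured by ELISA with fluorescence read-out 24 h after chemical dosing. Gain or loss of signal fitted bidirectionally against DMSO baseline.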

Read-out in a further experiment: CD69, CD69 (gene 969)
Briefly: BSK_SAg_CD69: BioMAP Diversity Plus: SAg Assay for CD69 Biomarker Activity (AID 2283089).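 As to AC50: cell surface CD69 protein quantified by ELISA with fluorescence detection.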 The note with it: primary human HUVEC with PBMC; actives raise or lower the signal. An outline of the steps:
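Values derive from bidirectional fitting relative to DMSO vehicle. Cells: umbilical vein endothelium plus peripheral blood mononuclear cells, treated 24 h before fluorescent ELISA for CD69.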

Where “and” joins values, the source holds several entries; their conditions need not be identical. Equal entries are not always repeated. Calls of active or inactive are those of the source. The calls were made as follows: active = hit-call score of the fitted dose curve at least 0.9, where 1 is the maximum; inactive = score below 0.9.

The term AC50 denotes the concentration at which the activity in the assay is half-maximal.

Tumor necrosis factor (Homo sapiens), sequence (P01375 whole entry, looked up): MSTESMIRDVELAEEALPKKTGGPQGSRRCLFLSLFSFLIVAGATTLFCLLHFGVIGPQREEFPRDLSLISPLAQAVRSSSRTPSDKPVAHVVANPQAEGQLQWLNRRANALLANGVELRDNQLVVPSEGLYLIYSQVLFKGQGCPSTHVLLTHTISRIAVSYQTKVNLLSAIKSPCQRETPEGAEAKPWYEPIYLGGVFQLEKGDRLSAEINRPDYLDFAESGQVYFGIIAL
E-selectin (Homo sapiens), sequence (P16581 whole entry, looked up): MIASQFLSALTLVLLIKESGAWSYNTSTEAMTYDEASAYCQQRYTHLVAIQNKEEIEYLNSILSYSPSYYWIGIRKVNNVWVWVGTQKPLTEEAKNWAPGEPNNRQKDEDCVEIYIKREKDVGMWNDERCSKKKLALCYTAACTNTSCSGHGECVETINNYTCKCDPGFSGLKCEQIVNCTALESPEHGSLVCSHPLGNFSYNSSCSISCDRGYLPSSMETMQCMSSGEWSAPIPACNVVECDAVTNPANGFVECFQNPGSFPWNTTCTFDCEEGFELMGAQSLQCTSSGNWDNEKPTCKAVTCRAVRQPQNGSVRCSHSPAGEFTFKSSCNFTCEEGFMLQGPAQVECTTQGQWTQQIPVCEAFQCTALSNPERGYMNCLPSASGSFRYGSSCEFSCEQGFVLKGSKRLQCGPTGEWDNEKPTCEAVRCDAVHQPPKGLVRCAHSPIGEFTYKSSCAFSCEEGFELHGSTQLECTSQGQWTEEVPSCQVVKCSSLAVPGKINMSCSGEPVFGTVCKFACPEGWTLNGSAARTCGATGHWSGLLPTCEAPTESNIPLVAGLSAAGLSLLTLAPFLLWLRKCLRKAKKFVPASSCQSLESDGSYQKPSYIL

On to `C=CC(=O)OCC(F)(F)C(F)(F)C(F)(F)COC(=O)C=C`, for which the AC50 in experiment [1] was 30 µM (active) and 5.95 µM (active); in [2] it was 30 µM (active); in experiment [3] it was 22.3 µM (active) and 12.7 µM (active); in experiment [4], 24 µM (active) and 20.9 µM (active); in [5], 21.1 µM (active) and 25.7 µM (active); with CD40, CD40 (gene 958) [6], 8.33 µM (active) and 8.66 µM (active). In addition, the AC50 in experiment [7] was 16.1 µM (active) and 13.1 µM (active); in [8], 15.9 µM (active) and 14.8 µM (active); in experiment [9], 48.6 µM (active) and 47.4 µM (active); in experiment [10], 15.5 µM (active) and 12.1 µM (active); in experiment [11], 18.8 µM (active) and 16.1 µM (active); in experiment [12] it was 8.09 µM (active) and 8.04 µM (active). The concentration at half-maximal activity (AC50) in [13] is 14.9 µM (active) and 8.27 µM (active); in experiment [14], 21.9 µM (active) and 20.2 µM (active); in [15] it was 14.9 µM (active) and 15.7 µM (active); in experiment [16] it was 15.1 µM (active) and 8.51 µM (active); with CD38, CD38 (gene 952) it was 14.2 µM (active); in the experiment with CD40, CD40 (gene 958) [17], 16.3 µM (active) and 12.2 µM (active). Moreover, the concentration at half-maximal activity (AC50) with CD69, CD69 (gene 969) is 8.7 µM (active) and 8.29 µM (active).

As for `C[Si](Cl)(Cl)CCC(F)(F)C(F)(F)C(F)(F)C(F)(F)C(F)(F)C(F)(F)F`, the outcome in experiment [1] is “inactive”; in experiment [2], “inactive”; in [3] it was “inactive”; in [4], “inactive”; with CD40, CD40 (gene 958) [6], “inactive”; in [7], “inactive”. Also, the result in experiment [8], in [9], in [10], in [11], in experiment [12] and in experiment [13] was inactive. For the same compound, the outcome in experiment [14] is “inactive”; in experiment [15] it was “inactive”; in experiment [16], “inactive”; with CD38, CD38 (gene 952), “inactive”; with CD40, CD40 (gene 958) [17], “inactive”; with CD69, CD69 (gene 969) it was “inactive”.

As for `CCN=C1C=CC(=C(c2ccc(N(CC)CC)cc2)c2ccc(N(CC)CC)cc2)c2ccccc21`, the AC50 is 2.69 µM (active) and 2.13 µM (active) in [1]; 1.87 µM (active) and 1.66 µM (active) in [2]; 3.2 µM (active) and 2.66 µM (active) in experiment [3]; 1.61 µM (active) and 1.54 µM (active) in experiment [4]; 244 nM (active) and 1.3 µM (active) with CD40, CD40 (gene 958) [6]; 974 nM (active) and 574 nM (active) in experiment [7]. Besides, the AC50 was 782 nM (active) and 483 nM (active) in experiment [8]; 2.39 µM (active) and 2.33 µM (active) in experiment [9]; 2.54 µM (active) and 1.43 µM (active) in experiment [10]; 261 nM (active) and 1.13 µM (active) in experiment [11]; 3.95 µM (active) and 2.66 µM (active) in experiment [12]; 1.72 µM (active) and 1.53 µM (active) in experiment [13]. Also, the AC50 in [14] is 1.6 µM (active) and 1.55 µM (active); in experiment [15] it was 501 nM (active) and 519 nM (active); in experiment [16], 1.42 µM (active) and 1.55 µM (active); in the experiment with CD38, CD38 (gene 952), 713 nM (active) and 470 nM (active); in the experiment with CD40, CD40 (gene 958) [17], 1.69 µM (active) and 1.51 µM (active); with CD69, CD69 (gene 969), 1.34 µM (active) and 765 nM (active).
